Calls of active or inactive are those of the source.
How the values were obtained:
[1] = binders of probe aFSTL3 on microarray, primary screen, stem cell growth factor project, biochemical, small-molecule microarray, fluorescence 635/667 (AID 1064); settings: higher = more signal;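 further: measures binding of the biotinylated anti-FSTL3 antibody to printed compounds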
[2] = binders from COS7 lysate, DM2A8 probe, primary screen, torsin A project, cell lysate, small-molecule microarray, fluorescence 635/667 (AID 1065); settings: higher = more signal, COS7 lysate expressing mutant human TOR1A
[3] = binders of probe aFGF2 on microarray, primary screen, stem cell growth factor project, biochemical, small-molecule microarray, fluorescence 635/667 (AID 1067); settings: higher = more signal;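 further: measures binding of biotinylated aFGF2 protein to printed compounds on slides; z-score merges feature fluorescence and signal-to-noise across triplicate slides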
[4] = binders of probe aFGF10 on microarray, primary screen, stem cell growth factor project, biochemical, small-molecule microarray, fluorescence 635/667 (AID 1071); settings: higher = more signal;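 further: score merges 667 nm spot intensity and signal to noise from triplicate slides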
[5] = molecular target: Neurogenic locus notch homolog protein 2 (Homo sapiens) (UniProt Q04721); assay: Notch2 binders on small-molecule microarrays, primary screen, biochemical, small-molecule microarray, 635 nm fluorescence, stem cell growth factors (AID 1073); settings: Notch2 binding, higher = more signal
[6] = molecular target: Pro-neuregulin-1, membrane-bound isoform (Homo sapiens) (UniProt Q02297); assay: NRG1 binders on small-molecule microarrays, primary screen, psychiatric disease protein project, biochemical, small-molecule microarray, fluorescence 635/667 (AID 1075); settings: NRG1 binding, 635 nm fluorescence, higher = more signal;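 further: score combines 667 nm spot fluorescence with signal to noise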
[7] = tested on: Neuregulin-1 EGF-like domain; assay: binders of neuregulin-1 EGF-like domain, primary screen, biochemical, small-molecule microarray, 635 nm fluorescence (AID 1081); settings: small-molecule microarray binding, higher = more signal;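 further: binding of the protein to compounds printed on small-molecule microarray slides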
[8] = FRG1 promoter luciferase signal modulators, primary screen, FRG1 inhibition for FSHD, cell-based, C2C12 myotubes, firefly/Renilla luciferase, luminescence (AID 1084); settings: higher = more signal, called active from +8 up or from −8 down
[9] = binders of probe aFST on microarray, primary screen, stem cell growth factor project, biochemical, small-molecule microarray, fluorescence 635/667 (AID 1086); settings: higher = more signal;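 further: score merges 667 nm fluorescence with signal-to-noise of each printed compound spot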
[10] = binders of probe aHhip on microarray, primary screen, stem cell growth factor project, biochemical, small-molecule microarray, fluorescence 635/667 (AID 1087); settings: higher = more signal;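 further: score merges spot fluorescence at 667nm with spot signal to noise ratio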
[11] = tested on: PRMT1 (protein arginine N-methyltransferase 1); assay: PRMT1 binders on small-molecule microarrays, primary screen, biochemical, small-molecule microarray, 635 nm fluorescence (AID 1088); settings: small-molecule microarray binding, higher = more signal;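 further: binding of Prmt1 protein to compounds spotted on small-molecule microarray slides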
[12] = yeast growth modulation, basal conditions, primary screen, YJM789 clinical isolate, OD600, 24 h (AID 1089);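 further: growth of clinical yeast isolate S. cerevisiae YJM 789 seeded 1000 cells per well; test concentration not given here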; settings: S. cerevisiae YJM789 growth, higher = more signal, called active from +8 up or from −8 down
[13] = fission yeast growth modulation, primary screen, strain 972, OD600, 24 h, no modulator (AID 1090);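 further: basal condition with compound alone and no growth modifier present; test concentration not given here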; settings: S. pombe 972 growth, higher = more signal, called active from +8 up or from −8 down
[14] = S. cerevisiae growth modulation with rapamycin, primary screen, strain BY4716, OD600, 96 h (AID 1091); settings: higher = more signal, called active from +8 up or from −8 down; further: test concentration not given here
[15] = molecular target: Torsin-1A-interacting protein 2 (Homo sapiens) (UniProt Q8NFQ8); assay: LULL1 binders on small-molecule microarray, primary screen, cell lysate, human LULL1 lysate, 635/667 nm fluorescence (AID 1092); settings: hLULL1 lysate binding, 635 nm fluorescence, higher = more signal;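 further: probe is lysate of COS7 cells overexpressing human LULL1; score merges per-feature 667 nm fluorescence with signal-to-noise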
[16] = E. coli growth modulation, two-sided OD650, primary screen, E. coli filamentation project, strain DRC41, 24 h (AID 1093); settings: OD650, 24 h, higher = more signal, called active from +8 up or from −8 down;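 further: MC1000 strain lacking acrAB efflux and sulA so SOS filamentation is blocked; test concentration not given here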
[17] = small-molecule microarray binders of probe aLefty2, primary screen, biochemical, biotinylated probe, 635/667 nm fluorescence (AID 1094); settings: higher = more signal;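 further: score merges spot fluorescence near 667 nm with spot signal-to-noise ratio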
[18] = tested on: Noggin (protein binding on small-molecule microarray); assay: Noggin binders on small-molecule microarray, primary screen, biochemical, 635/667 nm fluorescence (AID 1095); settings: 635 nm fluorescence, higher = more signal;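 further: score merges 667 nm feature fluorescence with signal to noise over triplicate slides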
[19] = molecular target: Neurogenic locus notch homolog protein 3 (Homo sapiens) (UniProt Q9UM47); assay: NOTCH3 binders on small-molecule microarray, primary screen, biochemical, 635/667 nm fluorescence (AID 1096); settings: NOTCH3 binding, 635 nm fluorescence, higher = more signal
[20] = small-molecule microarray binders of probe aEGFR, primary screen, biochemical, biotinylated probe, 635/667 nm fluorescence (AID 1097); settings: higher = more signal;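 further: probe is a biotinylated anti-EGFR antibody binding compounds printed on slides; score combines fluorescence near 667 nm and signal to noise of each spot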

Chain of Neurogenic locus notch homolog protein 3 (Homo sapiens) (Q9UM47 whole entry, looked up): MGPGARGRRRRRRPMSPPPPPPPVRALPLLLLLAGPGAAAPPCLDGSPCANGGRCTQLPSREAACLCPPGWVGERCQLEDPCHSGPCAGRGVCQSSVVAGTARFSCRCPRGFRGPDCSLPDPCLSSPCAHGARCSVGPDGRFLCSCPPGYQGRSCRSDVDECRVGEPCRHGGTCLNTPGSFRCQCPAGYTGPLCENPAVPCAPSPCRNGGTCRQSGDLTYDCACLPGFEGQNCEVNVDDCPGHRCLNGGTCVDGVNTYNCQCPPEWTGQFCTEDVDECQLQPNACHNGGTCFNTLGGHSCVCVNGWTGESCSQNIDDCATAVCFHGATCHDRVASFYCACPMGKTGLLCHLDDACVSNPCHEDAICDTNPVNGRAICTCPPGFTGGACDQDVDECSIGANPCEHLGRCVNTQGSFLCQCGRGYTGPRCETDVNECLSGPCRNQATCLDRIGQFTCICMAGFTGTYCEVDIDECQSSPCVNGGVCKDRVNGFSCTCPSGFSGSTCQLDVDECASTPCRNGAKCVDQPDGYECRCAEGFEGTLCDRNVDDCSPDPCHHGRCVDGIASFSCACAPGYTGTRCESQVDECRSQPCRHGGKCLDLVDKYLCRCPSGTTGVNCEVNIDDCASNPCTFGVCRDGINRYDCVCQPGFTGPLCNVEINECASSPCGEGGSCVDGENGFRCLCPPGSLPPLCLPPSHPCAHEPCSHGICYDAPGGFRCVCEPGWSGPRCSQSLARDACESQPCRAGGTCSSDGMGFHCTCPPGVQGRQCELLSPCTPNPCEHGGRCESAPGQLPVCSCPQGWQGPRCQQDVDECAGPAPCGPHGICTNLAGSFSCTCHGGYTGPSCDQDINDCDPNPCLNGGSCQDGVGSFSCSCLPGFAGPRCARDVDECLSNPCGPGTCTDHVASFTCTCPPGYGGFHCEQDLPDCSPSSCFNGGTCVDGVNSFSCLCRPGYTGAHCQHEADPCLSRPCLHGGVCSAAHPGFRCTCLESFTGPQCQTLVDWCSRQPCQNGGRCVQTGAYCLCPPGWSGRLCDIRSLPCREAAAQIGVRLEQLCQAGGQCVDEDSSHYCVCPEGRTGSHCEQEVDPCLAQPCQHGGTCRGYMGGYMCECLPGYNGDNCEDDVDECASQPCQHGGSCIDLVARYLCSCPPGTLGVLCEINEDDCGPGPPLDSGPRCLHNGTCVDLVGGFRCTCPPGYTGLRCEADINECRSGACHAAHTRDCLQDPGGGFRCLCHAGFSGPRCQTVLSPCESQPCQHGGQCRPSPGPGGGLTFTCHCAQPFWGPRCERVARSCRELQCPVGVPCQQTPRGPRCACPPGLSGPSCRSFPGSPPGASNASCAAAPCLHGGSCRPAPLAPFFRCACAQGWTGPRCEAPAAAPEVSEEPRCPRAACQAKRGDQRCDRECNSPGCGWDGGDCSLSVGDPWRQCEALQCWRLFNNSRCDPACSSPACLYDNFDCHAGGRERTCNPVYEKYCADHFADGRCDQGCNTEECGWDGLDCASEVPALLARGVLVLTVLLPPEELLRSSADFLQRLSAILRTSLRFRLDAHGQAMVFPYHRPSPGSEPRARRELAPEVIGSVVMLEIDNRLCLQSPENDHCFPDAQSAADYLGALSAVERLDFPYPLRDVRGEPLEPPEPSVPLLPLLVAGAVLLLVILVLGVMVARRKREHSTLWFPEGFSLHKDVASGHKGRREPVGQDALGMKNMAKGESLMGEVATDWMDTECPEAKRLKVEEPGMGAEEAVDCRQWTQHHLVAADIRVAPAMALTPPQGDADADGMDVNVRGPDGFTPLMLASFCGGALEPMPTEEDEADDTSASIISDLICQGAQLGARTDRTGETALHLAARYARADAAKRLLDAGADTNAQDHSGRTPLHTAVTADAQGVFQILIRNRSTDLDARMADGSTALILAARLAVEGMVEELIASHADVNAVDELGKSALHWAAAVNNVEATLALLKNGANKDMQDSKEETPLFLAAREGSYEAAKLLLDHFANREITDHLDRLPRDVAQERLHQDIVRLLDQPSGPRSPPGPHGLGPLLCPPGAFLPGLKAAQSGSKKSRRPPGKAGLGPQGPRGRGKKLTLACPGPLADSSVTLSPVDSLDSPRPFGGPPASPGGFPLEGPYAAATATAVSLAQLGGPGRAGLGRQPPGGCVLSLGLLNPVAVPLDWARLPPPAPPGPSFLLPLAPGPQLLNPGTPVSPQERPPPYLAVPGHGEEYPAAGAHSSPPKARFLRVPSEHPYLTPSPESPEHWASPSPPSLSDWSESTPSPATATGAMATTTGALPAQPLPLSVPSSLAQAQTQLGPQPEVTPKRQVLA
Chain of Torsin-1A-interacting protein 2 (Homo sapiens) (Q8NFQ8 whole entry, looked up): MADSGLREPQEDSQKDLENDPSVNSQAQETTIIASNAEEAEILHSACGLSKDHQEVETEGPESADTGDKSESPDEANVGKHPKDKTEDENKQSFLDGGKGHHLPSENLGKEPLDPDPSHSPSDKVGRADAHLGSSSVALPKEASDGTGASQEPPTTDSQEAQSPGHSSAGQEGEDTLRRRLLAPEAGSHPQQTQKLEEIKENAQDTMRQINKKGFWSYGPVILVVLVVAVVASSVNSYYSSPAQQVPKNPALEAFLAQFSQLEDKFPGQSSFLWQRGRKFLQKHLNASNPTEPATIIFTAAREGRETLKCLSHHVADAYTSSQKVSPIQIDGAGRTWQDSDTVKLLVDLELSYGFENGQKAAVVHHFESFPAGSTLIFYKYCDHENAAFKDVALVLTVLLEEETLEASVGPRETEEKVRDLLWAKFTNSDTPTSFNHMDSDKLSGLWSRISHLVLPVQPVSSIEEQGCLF
Chain of Pro-neuregulin-1, membrane-bound isoform (Homo sapiens) (Q02297 whole entry, looked up, the tested form may be a part, canonical isoform): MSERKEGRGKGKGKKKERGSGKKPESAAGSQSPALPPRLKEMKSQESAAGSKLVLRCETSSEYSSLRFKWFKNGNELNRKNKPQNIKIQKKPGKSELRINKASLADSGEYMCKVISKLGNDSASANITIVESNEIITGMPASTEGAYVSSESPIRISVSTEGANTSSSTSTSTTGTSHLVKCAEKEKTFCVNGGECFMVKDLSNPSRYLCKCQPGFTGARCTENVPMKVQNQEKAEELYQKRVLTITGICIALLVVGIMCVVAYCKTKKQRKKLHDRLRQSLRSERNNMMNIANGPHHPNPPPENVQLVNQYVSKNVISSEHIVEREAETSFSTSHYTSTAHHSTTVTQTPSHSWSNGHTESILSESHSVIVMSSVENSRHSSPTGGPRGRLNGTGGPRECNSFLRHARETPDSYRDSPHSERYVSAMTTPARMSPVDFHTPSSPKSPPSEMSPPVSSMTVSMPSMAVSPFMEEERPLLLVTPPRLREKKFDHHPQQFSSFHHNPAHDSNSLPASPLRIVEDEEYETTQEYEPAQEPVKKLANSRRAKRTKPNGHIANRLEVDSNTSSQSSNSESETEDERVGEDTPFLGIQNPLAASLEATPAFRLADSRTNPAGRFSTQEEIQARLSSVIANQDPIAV

## COCCNC(=O)OCC1CCCC2(CC(OC(=O)NCc3cccc4ccccc34)CC(CCC(=O)N[C@@H](C)C(=O)OC)O2)O1 (stereo not given in full)
[1]
  composite z-score: -0.486
[2]
  composite z-score: 0.0192
[3]
  composite z-score: -0.0692
[4]
  composite z-score: 0.662
[5]
  composite z-score: 0.668
[6]
  composite z-score: 0.737
[7]
  composite z-score: 1.03
[8]
  z-score: -1.43 (inactive)
[9]
  composite z-score: 0.311
[10]
  composite z-score: -0.0994
[11]
  composite z-score: 1.55
[12]
  z-score: 1.48 (inactive)
[13]
  z-score: 1.4 (inactive)
[14]
  z-score: 2.67 (inactive)
[15]
  composite z-score: 1.29
[16]
  z-score: 0.22 (inactive)
[17]
  composite z-score: -0.145
[18]
  composite z-score: 1.18
[19]
  composite z-score: 1.05
[20]
  composite z-score: -0.0978

## C[C@H]1CC[C@H]2C(=O)OC(COc3ccc(C(C)(C)C)cc3)CN2[C@@H]1c1ccc(Br)cc1 (stereo not given in full)
[1]
  composite z-score: -0.373
[2]
  composite z-score: -0.52
[3]
  composite z-score: -0.169
[4]
  composite z-score: 0.62
[5]
  composite z-score: -0.123
[6]
  composite z-score: 0.449
[7]
  composite z-score: 1.05
[8]
  z-score: 0.458 (inactive)
[9]
  composite z-score: -0.0895
[10]
  composite z-score: -0.0618
[11]
  composite z-score: 1.02
[12]
  z-score: -0.498 (inactive)
[13]
  z-score: -17.9 (active)
[14]
  z-score: -1.73 (inactive)
[15]
  composite z-score: 1.25
[16]
  z-score: 1.24 (inactive)
[17]
  composite z-score: -0.139
[18]
  composite z-score: 0.756
[19]
  composite z-score: 0.165
[20]
  composite z-score: -0.175

## C=CC[C@@H]1C=CC(ON=C(C)C)[C@@H](CO)O1 (stereo not given in full)
[1]
  composite z-score: 0.0856
[2]
  composite z-score: -0.809
[3]
  composite z-score: -0.196
[4]
  composite z-score: -0.246
[5]
  composite z-score: -0.561
[6]
  composite z-score: -0.34
[7]
  composite z-score: -0.0889
[8]
  z-score: 1.35 (inactive)
[9]
  composite z-score: -0.238
[10]
  composite z-score: 0.107
[11]
  composite z-score: -0.316
[12]
  z-score: 1.03 (inactive)
[13]
  z-score: 0.446 (inactive)
[14]
  z-score: 1.16 (inactive)
[15]
  composite z-score: -0.632
[16]
  z-score: 0.452 (inactive)
[17]
  composite z-score: -0.103
[18]
  composite z-score: -0.117
[19]
  composite z-score: -1.08
[20]
  composite z-score: -0.215

## COC(=O)[C@H](C)NC(=O)CCC1CC(OC(=O)NCCc2ccc(F)cc2)CC2(CCCC(COC(=O)NCC3CCCCC3)O2)O1 (stereo not given in full)
[1]
  composite z-score: -0.429
[2]
  composite z-score: 0.437
[3]
  composite z-score: -0.116
[4]
  composite z-score: 0.605
[5]
  composite z-score: 1.32
[6]
  composite z-score: 0.618
[7]
  composite z-score: 1.06
[8]
  z-score: 0.617 (inactive)
[9]
  composite z-score: 0.486
[10]
  composite z-score: -0.143
[11]
  composite z-score: 1.49
[12]
  z-score: -0.797 (inactive)
[13]
  z-score: -0.781 (inactive)
[14]
  z-score: 0.689 (inactive)
[15]
  composite z-score: 2.16
[16]
  z-score: -0.718 (inactive)
[17]
  composite z-score: -0.139
[18]
  composite z-score: 0.883
[19]
  composite z-score: 1.06
[20]
  composite z-score: 0.0207

## CCOC(=O)CCN1C(=O)[C@H]2[C@H]3[C@H](O)[C@H](O)CC(=NOCC=C(C)CCC=C(C)C)[C@@H]3CC[C@H]2C1=O
[1]
  composite z-score: 0.149
[2]
  composite z-score: 1.13
[3]
  composite z-score: -0.133
[4]
  composite z-score: 0.84
[5]
  composite z-score: 0.845
[6]
  composite z-score: 0.258
[7]
  composite z-score: 0.658
[8]
  z-score: -0.594 (inactive)
[9]
  composite z-score: 0.42
[10]
  composite z-score: 0.0515
[11]
  composite z-score: 0.316
[12]
  z-score: -1.28 (inactive)
[13]
  z-score: 0.237 (inactive)
[14]
  z-score: -0.44 (inactive)
[15]
  composite z-score: 1.01
[16]
  z-score: 6.79 (inactive)
[17]
  composite z-score: -0.197
[18]
  composite z-score: 0.742
[19]
  composite z-score: 0.808
[20]
  composite z-score: -0.0415

Source: PubChem BioAssay
